Assay results: PubChem BioAssay (Tox21)
Results filed as inconclusive are left out. A call without a number means that no potency is given here. The source made the active and inactive calls. The call rests on the fitted dose curve; in most records, active means well fitted inhibition curve with a large enough effect in the repeat runs; inconclusive means weak or mixed curves; inactive means no such curve, though single readings can be large or run the other way.

The compounds below were run against Estrogen receptor (Homo sapiens) (UniProt P03372) (assay: qHTS assay to identify small molecule antagonists of the estrogen receptor alpha (ER-alpha) signaling pathway using the BG1 cell line in the presence of 0.1 nM 17-beta-estradiol (AID 1259244; further: nearly all actives have a fitted effect of over 50% in size)). Settings: VM7Luc4E2 (BG1) ERE-luciferase, antagonist mode, 0.1 nM E2, 22 h; series mostly up to 92.4 µM.
Estrogen receptor (Homo sapiens), sequence (P03372 whole entry, looked up): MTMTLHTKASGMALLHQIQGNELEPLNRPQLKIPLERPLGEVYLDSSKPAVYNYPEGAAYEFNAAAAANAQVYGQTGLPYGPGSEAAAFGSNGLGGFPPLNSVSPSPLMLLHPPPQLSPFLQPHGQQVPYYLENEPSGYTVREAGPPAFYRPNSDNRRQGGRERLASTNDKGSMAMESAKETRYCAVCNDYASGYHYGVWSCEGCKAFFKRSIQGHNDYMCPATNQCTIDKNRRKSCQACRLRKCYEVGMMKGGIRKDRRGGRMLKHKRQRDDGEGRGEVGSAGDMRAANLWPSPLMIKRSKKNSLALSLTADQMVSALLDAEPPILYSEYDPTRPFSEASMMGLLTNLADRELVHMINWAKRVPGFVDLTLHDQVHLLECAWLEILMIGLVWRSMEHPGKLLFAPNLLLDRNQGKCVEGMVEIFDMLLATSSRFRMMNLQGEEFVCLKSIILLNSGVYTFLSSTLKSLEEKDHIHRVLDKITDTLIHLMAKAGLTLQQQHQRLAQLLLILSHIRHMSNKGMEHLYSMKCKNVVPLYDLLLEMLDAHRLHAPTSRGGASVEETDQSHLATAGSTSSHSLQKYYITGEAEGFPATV
Method in brief: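 Luciferase signal from VM7Luc4E2 ERE-reporter cells, co-dosed with test compound and 0.1 nM final 17beta-estradiol for 22 h, read with ONE-Glo.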

| SMILES | Potency |
| --- | --- |
| C=CCOc1c(Br)cc(Br)cc1Br | inactive |
| O=C1OC(=O)c2ccccc21 | inactive |
| CC(C)CCCC(C)CC=O (centres undefined) | inactive |
| OC[C@@H](O)[C@H](O)[C@@H](O)[C@@H](O)CO | inactive |
| C=CCOC(=O)c1ccc(C(=O)OCC=C)c(C(=O)OCC=C)c1 | inactive |
| CCOC(=O)C(=O)c1csc(NC=O)n1 | inactive |
| Nc1ccc(C(=O)OCC(O)CO)cc1 (centres undefined) | inactive |
| CC(CC(=O)O)CC(C)(C)C (centres undefined) | inactive |
| CC(C)C(=O)c1ccccc1 | inactive |
| CC(C)C(=O)Nc1cccc(C(F)(F)F)c1 | inactive |
| NC(=O)NNC(N)=O | inactive |
| O=C(O)c1c(Cl)ccc(Cl)c1Cl | inactive |
| CCCCCC(=O)OCC | inactive |
| CCC1COC(=O)O1 (centres undefined) | inactive |
| Cc1ccc(C(=O)C(=O)O)cc1C | inactive |
| CC(=O)/C=C/c1ccco1 | inactive |
| CC(C)(c1ccc(Oc2ccc3c(c2)C(=O)OC3=O)cc1)c1ccc(Oc2ccc3c(c2)C(=O)OC3=O)cc1 | inactive |
| O=S(=O)(O)CCO | inactive |
| CCCCCCCCCCCCC1CO1 (centres undefined) | inactive |
| CCCCCCCCCCCCOC(C)=O | inactive |
| CO[Si](CCCS)(OC)OC | inactive |
| Cc1cccc(C(=O)O)c1[N+](=O)[O-] | inactive |
| CC(C)(C)NCCO | inactive |
| CC(=O)OC(C)c1ccccc1 (centres undefined) | inactive |
| CC1=CC[C@H](CC=O)C1(C)C | inactive |
| CN(C)CCOCCN(C)CCO | inactive |
| C=C[Si](C)(C)O[Si](C)(C)C=C | inactive |
| CCCCOC(=O)[C@@H](C)Oc1ccc(Oc2ccc(C(F)(F)F)cn2)cc1 | inactive |
| CC(C)SCc1ccco1 | inactive |
